FLuc counter: counter-screen for miR-21 project: firefly luciferase inhibitors or activators; P08659; purified FLuc, Km substrates, luminescence inhibition; Potency, µM (series often up to 57.5 µM), without a hit: at the highest dose activity change, negative = inhibition, actives largely listed as inhibitors; 360,000 compounds, 6.9% hits;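 further: plate controls were vehicle for no effect and reference inhibitor for full effect; nearly all actives have a fitted effect of over 55% in size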
Target sequence (P08659 whole entry, looked up): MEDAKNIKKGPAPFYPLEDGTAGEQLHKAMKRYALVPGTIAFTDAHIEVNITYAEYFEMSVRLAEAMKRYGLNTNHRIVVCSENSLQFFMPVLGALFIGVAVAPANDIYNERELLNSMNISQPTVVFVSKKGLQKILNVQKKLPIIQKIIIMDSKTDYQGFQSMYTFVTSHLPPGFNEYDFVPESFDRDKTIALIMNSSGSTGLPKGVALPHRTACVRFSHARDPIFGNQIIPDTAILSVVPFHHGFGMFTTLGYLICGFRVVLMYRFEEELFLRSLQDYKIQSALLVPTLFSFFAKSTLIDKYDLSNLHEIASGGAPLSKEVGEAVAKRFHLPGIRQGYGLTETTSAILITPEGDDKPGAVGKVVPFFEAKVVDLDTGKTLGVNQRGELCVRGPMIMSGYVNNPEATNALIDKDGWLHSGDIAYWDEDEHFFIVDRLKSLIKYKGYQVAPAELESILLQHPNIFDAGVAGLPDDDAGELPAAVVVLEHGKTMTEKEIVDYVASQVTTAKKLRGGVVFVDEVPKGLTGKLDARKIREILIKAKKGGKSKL
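Purified P. pyralis luciferase, 10 nM final, with Km-level 10 uM D-luciferin and 10 uM ATP in 50 mM Tris acetate pH 7.5, 10 mM Mg acetate, 0.01% Tween-20, 0.05% BSA; 6-point qHTS titration about 60 µM downward; luminescence read.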
ELG1 DNA repair: blocks ELG1-dependent DNA repair in HEK293T cells | HEK293T ELG1-luciferase reporter, luminescence, 16 h; DNA damage induced by 5-fluorouridine | Potency, µM (doses to about 46.1 µM), inactives show top-dose activity change, negative = inhibition, hits mostly inhibitors | 330,000 compounds, 2.3% hits; further: on the % scale 0 is the no-effect control and ±100 the full control effect; nearly all actives have a fitted effect of over 55% in size
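Cells (2,000 per well) received 5-fluorouridine plus test compound or DMSO and were incubated 16 hr at 37 °C, 5% CO2. Luciferase activity was read by luminescence 30 min after ONE-Glo addition; signal suppression marked inhibition of damage-induced ELG1 function.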
NPC1 promoter act: NPC1 promoter activation; AID 485313; Huh7 NPC1 promoter luciferase reporter, 24 h; Potency, µM (highest dose often 9.22 µM), for inactives: at the highest dose activation, most hits filed as activators; 320,000 compounds, 2.4% hits; further: % of control where 0% means no effect; nearly all actives have a fitted effect of over 60% in size
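Readout is luciferase luminescence, reflecting NPC1 promoter activation in stably transfected Huh7 cells after 24 h compound exposure at 37 °C in reduced-serum medium with 10% FBS.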
SMN2 splice up: increases expression of the SMN2 splice variant; 210,000 compounds, 2.8% hits; Potency, µM (highest dose often 46.1 µM), inactives show at the highest dose activity change, positive = activation, most hits filed as activators; AID 1458; HEK293 SMN2-luciferase splicing reporter, luminescence, 30-36 h; further: % of control where 0% means no effect; nearly all actives have a fitted effect of over 55% in size
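HEK293 cells carry an SMN2 […]–luciferase reporter in which exon 7 inclusion puts luciferase in frame. Cells were plated 10-12 h before compound addition, then incubated 30-36 h at 37C. ONE-Glo luminescence was read; sodium butyrate at 4.5 mM final served as control.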
ELG1 genotoxic: induces genotoxicity in HEK293T cells with luciferase-tagged ELG1. 330,000 compounds, 1.3% hits. Potency, µM (top dose mostly 46 µM), for inactives: at the highest dose activity change, positive = activation, usual class: activators. AID 504466. HEK293T ELG1-luciferase reporter, luminescence, 16 h; further: % of control where 0% means no effect; nearly all actives have a fitted effect of over 60% in size
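ELG1-luciferase HEK293T cells, 2,000/well; compound pinned in; 16 hr, 37 °C, 5% CO2; ONE-Glo, 30 min RT; luminescence on CCD imager.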
Rab9 prom act: activators of Rab9 promoter. Huh7 Rab9 promoter-luciferase reporter, luminescence, 24 h. Potency, µM (top dose mostly 9.22 µM), for the others: top-dose activation, negative = inhibition, usual class: activators. 320,000 compounds, 2.8% hits. AID 485297; further: % of control where 0% means no effect; nearly all actives have a fitted effect of over 60% in size
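Promoter activation is measured as luciferase luminescence in Huh7 cells stably transfected with a Rab9 promoter–luciferase construct, following 24 h compound exposure at 37 °C and 10 min reagent incubation at ambient temperature.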
* marks the source's active call; other numbers are inactive results; ? = inconclusive; nt = not tested or not shown; [ ] = another dose, or the depositor's remark. This is a sample that favours compounds with a hit; in the whole collection about 9.3% have one here. The call rests on the fitted dose curve; in most records, active means well fitted curve in the direction sought with a large enough effect; inconclusive means small, poorly fitted or top-dose-only effect, or another doubt; inactive means no such curve, though single readings can be large; an effect the other way counts as inactive or inconclusive. Potency means the concentration at half of the fitted maximal effect.

SMILES	FLuc counter	ELG1 DNA repair	NPC1 promoter act	SMN2 splice up	ELG1 genotoxic	Rab9 prom act
O=C(CCN1CCCCO1)N1CCCC(N2CCN(c3ccc(F)cc3)CC2)C1 (configuration not stated)	-0.6%	-1.5%	-4.0%	nt	-0.8%[9.26 µM]	-4.6%
CCCCNC(=O)c1cc(-c2ccc(F)cc2)on1	9.53µM*	?	3.55µM*	25.1µM*	?	3.98µM*
Cc1ccc(C(=O)NCCc2ccccc2)cc1S(=O)(=O)N1CCOCC1	?	?	22.8%	nt	6.1%	?
Cc1c(C)c2ccc(OCC(=O)c3ccccc3)cc2oc1=O	?	?	2.24µM*	nt	?	3.55µM*
Cc1cc(=O)[nH]c(N/N=C2/CCCC/C2=C\c2ccccc2)n1	-11.7%	8.2µM*	-6.0%	nt	-6.2%	1.6%
COC(=O)C(C(=O)OC)c1ccc(-n2cccc2)cc1	0.0%	20.1%	-2.9%	-7.3%	2.5%	0.5%
Cc1ccc(S(=O)Cc2ccc(C(=O)NCc3ccc(OC(C)C)cc3)o2)cc1 (configuration not stated)	-10.1%	nt	nt	nt	nt	nt
COc1ccc(CCNC(=O)c2cc(C(=O)c3cc(C)ccc3O)cn(CCc3ccc(OC)cc3)c2=O)cc1	2.5%	13µM*	-3.9%	-43.9%	-6.6%	-1.4%
O=C(/C=C/c1ccccc1)N1CCN(c2ccc([N+](=O)[O-])c(N3CCOCC3)c2)CC1	?	?	-0.2%	-15.8%	-4.9%	-2.2%
N#CC1(NC(=O)Cn2ncc(Cl)c(Cl)c2=O)CCCCC1	6.0%	5.8µM*	-40.1%	nt	-51.0%	-41.1%
O=C(O)c1cccc(NC(=O)c2cn(-c3ccccc3)nc2-c2cc3ccccc3o2)c1	4.26µM*	28.7%	2.8%	20.9%	9.0%	8.8%
CN(C)c1ccc(C(=O)/C=C/c2cccnc2)cc1	3.01µM*	?	?	nt	14.7%	?
CCCn1nc(C(=O)NC2CCCC2)c2ccccc2c1=O	nt	?	nt	nt	-0.3%	nt
Nc1ccccc1-c1ccccc1N	-0.9%	13.3%	5.3%	nt	-0.2%	-9.4%
Cc1ccccc1NC(=O)C(=Cc1ccc(C(=O)O)cc1)C(=O)Nc1ccccc1C	-8.2%	11.6µM*	-36.7%	-52.7%	-19.7%	-52.4%
Cn1c(-c2ccc3nc(N)sc3c2)nc2cc(N)ccc21	21.3µM*	?	?	7.3%	?	22.9%
Cc1cn(CCC(=O)Nc2ccc(N3CCOCC3)cc2)c2ccccc12	13.5µM*	?	?	nt	?	?
Clc1ccc(-c2noc(CSc3nnc(-c4ccncc4)n3-c3ccccc3)n2)cc1	-0.5%	16.4µM*	0.3%	nt	-15.6%	-6.0%
O=C(N/N=C/c1cc(Br)c(O)c(Br)c1O)c1ccc2c(c1)OCCO2	7.57µM*	-6.7%	-31.1%	nt	?	-35.6%
CCC(C)N(C(=O)c1csnn1)C(C(=O)NCc1ccc(F)cc1)c1ccccc1 (configuration not stated)	0.8%	4.9%	1.8%	nt	-5.4%	-2.1%
COC(=O)c1ccc(NC(=S)NC(=O)C2CCC2)cc1	?	?	1.7%	nt	17.3%	1.6%
Cc1ccc(SCC(=O)N=C2NC(=O)CS2)cc1	15.1µM*	3.1%	-15.0%	nt	1.1%	2.8%
Cn1c(=O)c(C(=O)Nc2ccccn2)c(O)c2ccccc21	4.78µM*	?	?	nt	?	2.82µM*
O=C(NCCC1=CCCCC1)c1ccc(F)cc1	2.13µM*	?	0.398µM*	7.08µM*	?	0.447µM*
Cc1nn(-c2ccccn2)c2nc(-c3cccs3)cc(C(=O)NCc3ccco3)c12	6.75µM*	?	0.8%	nt	3.4%	3.4%
SMILES	FLuc counter	ELG1 DNA repair	NPC1 promoter act	SMN2 splice up	ELG1 genotoxic	Rab9 prom act
COc1ccccc1CN1CC(C(=O)N2CCCCO2)CCC1=O (configuration not stated)	?	?	25.7%	nt	?	?
CCSc1nc(O)cc(=O)n1CC	?	-14.1%	-2.1%	5.3%	6.1%	-7.3%
Cn1ncc2c(Nc3cc(C(F)(F)F)ccc3Cl)ncnc21	-1.4%	nt	nt	nt	nt	nt
CC(=O)NCC1CCCN(C(=O)c2ccc(OC3CCN(Cc4ccccn4)CC3)cc2)C1 (configuration not stated)	3.5%	?	-1.1%	nt	1.9%	4.1%
COc1ccc(OCc2cc(C(=O)N3CCCC(O)C3)no2)c2ccccc12 (configuration not stated)	12µM*	?	?	nt	?	?
CCCCc1c(O)nc(SCC(=O)c2ccccc2)n(-c2ccccc2OC)c1=O	-9.9%	-2.0%	-3.6%	nt	-0.4%	3.2%
CCCC(=O)Nc1sc2c(c1C(=O)OCC)CC(C)(C)OC2	-0.2%	7.3µM*	-4.5%	2.2%	-0.7%	-2.2%
CCCc1cc(-c2n[nH]c(C)c2-c2ccc(C(=O)OCC)o2)c(O)cc1O	-1.9%	?	-3.6%	-17.5%	-12.5%	0.5%
COc1ccc(C2C(C(N)=O)=C(C)Nc3nc(-c4cccc(Cl)c4)nn32)cc1OC (configuration not stated)	-1.1%	2.0%	6.8%	17.8µM*	?	0.4%
O=[N+]([O-])c1cc(CN2CCOCC2)c2cccnc2c1O	3.9%	-11.0%	-13.4%	-67.9%	-3.8%	15.3%
Cc1ccc2scc(N3CCCCC3)c(=O)c2c1	0.849µM*	nt	nt	nt	nt	nt
Cn1cnc(S(=O)(=O)N2CCCC(C(=O)NCc3ccccc3Cl)C2)c1 (configuration not stated)	-1.9%	nt	nt	nt	nt	nt
O=C(NCCCN1CCOCC1)c1cccnc1SCc1ccccc1Cl	-3.5%	13.0%	-2.1%	-21.5%	-6.6%	-4.8%
CC(=O)c1ccc(NC(=O)CCc2nnc3ccc(N4CCC5(CC4)OCCO5)nn23)cc1	?	?	28.9%	nt	?	22.2%
O=S(=O)(Nc1cccc(S(=O)(=O)N2CCCCC2)c1)c1ccc(Cl)s1	nt	-15.3%	nt	nt	-3.5%	nt
CCCCn1nc(C(=O)NC2CCCCCC2)c2ccccc2c1=O	nt	18.3µM*	nt	nt	-7.4%	nt
O=C(COC(=O)Cn1cnc2ccccc21)Nc1ccc(F)c(F)c1	nt	10.0%	nt	nt	?	nt
COc1cccc(-c2nn(-c3ccccc3)cc2/C=C(/NC(=O)c2ccccc2)C(=O)O)c1	26.9µM*	?	-0.5%	nt	1.5%	-1.3%
COc1ccc(-c2csc(N(CC(C)C)C(=O)c3ccco3)n2)cc1	-0.1%	14.8%	-1.5%	nt	0.3%	2.1%
C[C@H]1CCC[C@@]2(O[C@@H](CCO)C[C@@H](O)[C@@H]2O)O1	-1.1%	14.4%	-4.2%	nt	0.7%	-1.4%
CN(C)c1nc2c(c(=O)[nH]c(=O)n2C)n1Cc1ccc(F)cc1	-0.1%	6.7%	0.9%	12.2%	?	-8.5%

Screening data: PubChem, National Center for Advancing Translational Sciences (NCATS)
